Laboratory results published in PubChem BioAssay.
Activity calls are given as the source filed them. Unless noted, no stated cut-off is given here; in the data, active means inhibition above about 80%; inactive means the rest.

Tests used:
[1] = UWB1.289 ovarian carcinoma cell growth inhibition, synergistic combos for chromothripsis tumors, BGB or cisplatin combos (AID 1671456); settings: UWB1.289 ovarian carcinoma cells, stronger effect = higher value;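 further: cells exposed to compound for four days; 0% = vehicle DMSO and 100% = killing by high DMSO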
[2] = LFS_MB_2R medulloblastoma cell growth inhibition, synergistic combos for chromothripsis tumors, cisplatin combos (AID 1671457); settings: LFS_MB_2R medulloblastoma cells, stronger effect = higher value;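 further: cells exposed to compound for four days before readout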
[3] = MDA-MB-436 breast carcinoma cell growth inhibition, synergistic combos for chromothripsis tumors, BGB or cisplatin combos (AID 1671458; call rule not given here;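 further: cells exposed for 96 hours; 0% = vehicle DMSO and 100% = killing by high DMSO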); settings: MDA-MB-436 breast carcinoma growth inhibition, drug combinations, stronger effect = higher value
[4] = UWB1.289_BRCA1 ovarian cancer growth, cell-based, BGB or cisplatin combinations (AID 1671459); settings: UWB1.289 BRCA1 ovarian carcinoma, drug combinations, stronger effect = higher value
[5] = human astrocyte viability loss, single and combined drugs, cytotoxicity control for chromothriptic childhood tumor combination screen, cell-based, BGB or cisplatin IC20 combos (AID 1671460); settings: Human astrocytes, drug combinations, stronger effect = higher value;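 further: cells exposed to compounds for 96 hours before viability readout; 0% = vehicle and 100% = killing control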
[6] = growth inhibition of BT084 medulloblastoma cells, cell-based, ICGC_MB145, cisplatin and BGB IC40 combos (AID 1671461); settings: drug combinations, stronger effect = higher value;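 further: cells exposed to drugs for 96 hours; 0% = vehicle DMSO and 100% = high DMSO full killing control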
[7] = growth inhibition of RCMB18 medulloblastoma cells, cell-based, cisplatin and BGB IC40 combos (AID 1671462); settings: stronger effect = higher value;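 further: cells exposed to compound for four days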
[8] = growth inhibition of CRL1545 osteosarcoma cells, cell-based, cisplatin and BGB IC20 combos (AID 1671464); settings: stronger effect = higher value;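 further: cells exposed to compound for 96 hours before readout; 0% = vehicle DMSO and 100% = high DMSO killing control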
[9] = tested on: F380Y; assay: modulators of BK channel variants, profiling panel, selectivity assay, cell-based, U2OS BacMam, thallium flux, beta subunits (AID 1259406;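 active means thallium flux through the channel raised or lowered by more than 3 SD from vehicle-only wells, actives on both sides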;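 further: initial slope of Thallos dye fluorescence rise after thallium is added; log ratio against the mean of 0.3% DMSO vehicle wells on the same plate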); settings: at 30 µM
[10] = tested on: F380Y/beta1; assay: as above; settings: at 30 µM
[11] = measured here: inhibition with BGB combination, at 0.05 µM
[12] = measured here: inhibition with cisplatin combination, at 0.05 µM
[13] = measured here: combination with cisplatin, at 0.5 µM
[14] = measured here: combination with cisplatin, at 5 µM
[15] = measured here: BGB combination, at 0.5 µM
[16] = measured here: BGB combination, at 5 µM
[17] = measured here: cisplatin combination, at 0.5 µM
[18] = measured here: cisplatin combination, at 5 µM
[19] = BGB combination, concentration series, at 5 µM
[20] = cisplatin combination, concentration series, at 5 µM
[21] = measured here: combo with BGB IC20, at 0.5 µM
[22] = measured here: combo with cisplatin IC20, at 0.5 µM
[23] = cisplatin combination, at 0.5 µM
[24] = measured here: BGB IC40 combination 0.05 uM, at 0.05 µM
[25] = measured here: BGB IC40 combination, at 0.05 µM
[26] = measured here: with BGB IC20 combination, at 0.5 µM
[27] = measured here: with cisplatin IC20 combination, at 0.5 µM

For `C[C@H]1COc2c(C3(N)CC3)c(F)cc3c(=O)c(C(=O)O)cn1c23`, the inhibition ([1]; at 0.5 µM) was 2.11% (inactive), the inhibition [1, 11] was -7.87% and the inhibition [1, 12] was -10.7%. The inhibition ([2]; at 0.5 µM) was -20.7% (inactive), the inhibition [2, 13] was -28.1% and the inhibition [2, 14] was -123%. For the same compound, the inhibition ([3]; at 0.5 µM) was -24.5% (inactive), the inhibition [3, 15] was -30.5% and the inhibition [3, 16] was -26.3%. It also gave an inhibition [3, 17] of -33.6%, an inhibition [3, 18] of 0.273% and an inhibition [4, 19] of -9.44%. The inhibition ([4]; at 0.5 µM) was -1.55% (inactive), the inhibition [4, 20] was -1.09% and the inhibition ([5]; at 0.5 µM) was 5.46% (inactive). For the same compound, the inhibition [5, 21] was 4.83%, the inhibition [5, 22] was -0.547% and the inhibition ([6]; at 0.5 µM) was -36.3% (inactive). The inhibition [6, 23] was -17.3%, the inhibition ([6]; cisplatin combination, at 5 µM) was -31.8% and the inhibition [6, 24] was 22.3%. The inhibition ([6]; single agent, at 5 µM) was -28.3%, the inhibition ([7]; at 0.5 µM) was -18.8% (inactive) and the inhibition ([7]; cisplatin combo, at 5 µM) was -20.9%. The inhibition [7, 25] was -11.8%, the inhibition [7, 13] was -24.3% and the inhibition ([7]; single agent, at 5 µM) was -38.1%. For the same compound, the inhibition ([8]; at 0.5 µM) was 9.56% (inactive), the inhibition [8, 26] was -3.27% and the inhibition [8, 27] was 14.1%. For the same compound, the inhibition ([8]; single agent, at 0.05 µM) was -13.5%, the inhibition ([8]; single agent, at 5 µM) was 10.7% and the log fold change Tl+ flux [9] was -0.0868 (inactive). The log fold change Tl+ flux [10] was 0.0568 (inactive).
In the case of `Cc1ccnc2c1NC(=O)c1cccnc1N2C1CC1`, the inhibition ([1]; at 0.5 µM) is reported as -0.21% (inactive), the inhibition [1, 11] is reported as -23.1% and the inhibition [1, 12] is reported as -13.9%. The inhibition ([2]; at 0.5 µM) was -7.48% (inactive), the inhibition [2, 13] was 3.86% and the inhibition [2, 14] was -37.6%. For the same compound, the inhibition ([3]; at 0.5 µM) was -22.8% (inactive), the inhibition [3, 15] was -19.7% and the inhibition [3, 16] was -27%. For the same compound, the inhibition [3, 17] was -29.5%, the inhibition [3, 18] was -14.1% and the inhibition [4, 19] was -12.7%. For the same compound, the inhibition ([4]; at 0.5 µM) was -12.9% (inactive), the inhibition [4, 20] was -3.3% and the inhibition ([5]; at 0.5 µM) was -5.51% (inactive). For the same compound, the inhibition [5, 21] was -5.33%, the inhibition [5, 22] was 4.46% and the inhibition ([6]; at 0.5 µM) was -28.8% (inactive). The inhibition [6, 23] was -7.59%, the inhibition ([6]; cisplatin combination, at 5 µM) was -3.69% and the inhibition [6, 24] was -12.5%. The inhibition ([6]; single agent, at 5 µM) was -22.7%, the inhibition ([7]; at 0.5 µM) was -8.82% (inactive) and the inhibition ([7]; cisplatin combo, at 5 µM) was 24.6%. It also gave an inhibition [7, 25] of -2.75%, an inhibition [7, 13] of 5.5% and an inhibition ([7]; single agent, at 5 µM) of -19.9%. The inhibition ([8]; at 0.5 µM) was -10.3% (inactive), the inhibition [8, 26] was -9.73% and the inhibition [8, 27] was -13%. The inhibition ([8]; single agent, at 0.05 µM) was -39.8%, the inhibition ([8]; single agent, at 5 µM) was 1.39% and the log fold change Tl+ flux [9] was -0.00202 (inactive). The log fold change Tl+ flux [10] was 0.0188 (inactive).
For `CC(C)c1nc(CN(C)C(=O)N[C@H](C(=O)N[C@@H](Cc2ccccc2)C[C@H](O)[C@H](Cc2ccccc2)NC(=O)OCc2cncs2)C(C)C)cs1`, the log fold change Tl+ flux [9] was -0.114 (active) and the log fold change Tl+ flux [10] was -0.406 (active).
For `Cc1nc2ccc(CN(C)c3ccc(C(=O)N[C@@H](CCC(=O)O)C(=O)O)s3)cc2c(=O)[nH]1`, the inhibition ([1]; at 0.5 µM) was 29.7% (inactive), the inhibition [1, 11] was -4.8% and the inhibition [1, 12] was 1.64%. The inhibition ([2]; at 0.5 µM) was -17.1% (inactive), the inhibition [2, 13] was -12.9% and the inhibition [2, 14] was -18.4%. For the same compound, the inhibition ([3]; at 0.5 µM) was 44.2% (inactive), the inhibition [3, 15] was 26.6% and the inhibition [3, 16] was 17.5%. For the same compound, the inhibition [3, 17] was 47.7%, the inhibition [3, 18] was 45.6% and the inhibition [4, 19] was 48.7%. For the same compound, the inhibition ([4]; at 0.5 µM) was 42.1% (inactive), the inhibition [4, 20] was 59.8% and the inhibition ([5]; at 0.5 µM) was -0.43% (inactive). The inhibition [5, 21] was 3.56%, the inhibition [5, 22] was 0.651% and the inhibition ([6]; at 0.5 µM) was -1.53% (inactive). For the same compound, the inhibition [6, 23] was 4.81%, the inhibition ([6]; cisplatin combination, at 5 µM) was -0.041% and the inhibition [6, 24] was -15.2%. For the same compound, the inhibition ([6]; single agent, at 5 µM) was -10.4%, the inhibition ([7]; at 0.5 µM) was -20.8% (inactive) and the inhibition ([7]; cisplatin combo, at 5 µM) was 14%. For the same compound, the inhibition [7, 25] was -41.8%, the inhibition [7, 13] was -4.37% and the inhibition ([7]; single agent, at 5 µM) was -40.1%. The inhibition ([8]; at 0.5 µM) was -1.83% (inactive), the inhibition [8, 26] was 13.9% and the inhibition [8, 27] was -9.68%. The inhibition ([8]; single agent, at 0.05 µM) was 0.207%, the inhibition ([8]; single agent, at 5 µM) was 28.5% and the log fold change Tl+ flux [9] was -0.025 (inactive). For the same compound, the log fold change Tl+ flux [10] was -0.0237 (inactive).
